Screening results deposited in PubChem BioAssay by several laboratories.
Mtb betalactam = beta-lactam sensitization of Mtb H37Rv, H37Rv | M. tuberculosis H37Rv growth with meropenem, percent inhibition | inhibition, % at 25 µM | 330,000 tested, 0.27% active; call rule not given here;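 further: growth measured after seven days incubation then overnight dye step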
Rv3671c inh = Rv3671c serine protease inhibitors, primary screen, biochemical, fluorescence polarization, M. tuberculosis H37Rv | 320,000 tested, 0.048% active | inhibition, % at 5.96 µM | AID 2606, 2010 | P9WHR9; in the data active means inhibition above about 38%;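 further: extracellular domain of Rv3671c used as enzyme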
RecA splice inh = Mtb RecA intein splicing inhibitors, primary screen, biochemical, fluorescence, HTS; 290,000 tested, 0.75% active; inhibition, % (concentration not given with the values); cell-free RecA intein splicing; Protein RecA (Mycobacterium tuberculosis (strain ATCC 25618 / H37Rv)), P9WHJ3; in the data active means inhibition above about 30%; inconclusive means no clear call, values can overlap the other calls
GDH-TPI counter = GDH-TPI coupling enzyme inhibitors, primary screen, artefact control for M. tuberculosis FBA inhibitor project, biochemical, absorbance, full deck | GDH-TPI coupled enzyme counterscreen, NADH absorbance | 360,000 tested, 1.2% active | inhibition, % at 4.8 µM | AID 588335, 2011; in the data active means inhibition above about 30%
Mtb UGM inh = M. tuberculosis UGM enzyme inhibitors, primary screen, biochemical, fluorescence polarization, single point; inhibition, % at 10 µM; UDP-galactopyranose mutase (Mycobacterium tuberculosis (strain ATCC 25618 / H37Rv)), …; purified UGM, fluorescence polarization probe displacement; 320,000 tested, 0.06% active; AID 504406, 2011; in the data active means inhibition above about 10%, passing the limit was not always enough; inconclusive means no clear call, values can overlap the other calls
Target sequence (P9WIQ1 whole entry, looked up): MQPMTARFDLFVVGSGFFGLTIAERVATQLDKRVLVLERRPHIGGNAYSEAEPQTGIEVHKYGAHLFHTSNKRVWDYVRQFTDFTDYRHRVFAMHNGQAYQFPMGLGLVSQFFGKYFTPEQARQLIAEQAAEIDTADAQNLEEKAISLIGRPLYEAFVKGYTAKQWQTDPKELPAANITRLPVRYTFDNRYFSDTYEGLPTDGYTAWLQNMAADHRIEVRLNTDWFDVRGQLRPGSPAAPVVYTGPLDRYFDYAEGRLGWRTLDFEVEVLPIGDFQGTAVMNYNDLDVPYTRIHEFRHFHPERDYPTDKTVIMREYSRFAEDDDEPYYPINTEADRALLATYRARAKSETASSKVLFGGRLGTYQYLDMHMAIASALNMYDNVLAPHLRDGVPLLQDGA
Mtb FBA inh = Mtb FBA enzyme inhibitors, primary screen, biochemical, fluorescence, strain H37Rv. Fructose-bisphosphate aldolase (Mycobacterium tuberculosis (strain ATCC 25618 / H37Rv)), …. purified M. tuberculosis FBA, fluorescence read-out. inhibition, % at 1 µM. 360,000 tested, 2.3% active; in the data active means inhibition above about 27%
Hits are given with their value; 0 = inactive; ? = inconclusive; - = not tested or not shown; + = active, no number. Hits are enriched below; roughly 4% of the tested compounds scored in any of these assays.

SMILES	Mtb betalactam	Rv3671c inh	RecA splice inh	GDH-TPI counter	Mtb UGM inh	Mtb FBA inh
C=CCN(CC=C)Cc1cc(=O)oc2cc(C)c(C)cc12	-	-	-	-	-	0
C=CCNC(=S)Nc1sc2c(c1C(=O)OCC)CC(C(C)C)OC2 (centres undefined)	0	0	0	32	-	0
CCN(CC)c1ccc(/C=N/NC(=O)c2ccoc2C)c(O)c1	0	0	0	37.2	0	0
COc1ccc(C(CNC(=O)c2ccc(NS(=O)(=O)c3ccccc3)cc2)N2CCOCC2)cc1 (centres undefined)	-	-	-	0	-	0
Clc1ccccc1-c1ccc(/C=N/n2cnnc2)o1	0	0	0	55	0	0
CCc1cc2c(=O)c(-c3nc4ccccc4[nH]3)coc2c(CN2CCCCC2C)c1O (centres undefined)	0	0	0	0	0	0
COc1cccc(C(=O)c2sc(NC(C)C)nc2N)c1	0	0	0	0	0	0
O=C(CN1CCN(c2cccc(Cl)c2)CC1)c1ccc(O)cc1O	0	0	0	30.8	0	0
COc1cc2c(c3oc(=O)cc(CC(=O)O)c13)CCC(C)(C)O2	0	0	0	0	0	199
Cc1cc(C(=O)Cn2cc([N+](=O)[O-])ccc2=O)c(C)n1CC1CCCO1 (centres undefined)	-	-	-	0	-	0
Cc1cccc(CN2C(=O)N/C(=C/c3cc(C)n(-c4cc(C)ccn4)c3C)C2=O)c1	0	0	0	31.4	0	0
c1ccc(-c2cc3ccccc3cn2)cc1	0	0	-	0	0	0
CCS(=O)(=O)NCCc1cc2cc(C)c(C)cc2[nH]c1=O	-	-	-	31	-	0
CCC1CCCN1Cn1cnc2c([nH]c3ccccc32)c1=O (centres undefined)	0	0	0	0	0	0
COc1ccc(-c2cc(-c3ccccc3)c(C#N)c(S(C)=O)n2)cc1 (centres undefined)	0	0	0	31	0	+
CC(=O)N1CCN(CCN=Cc2c(O)n(-c3ccc(C)cc3)c(=S)[nH]c2=O)CC1	0	0	0	37	0	0
COc1ccc2oc(-c3ccco3)cc(=O)c2c1	0	0	0	54	0	116
CCCCOCCCNS(=O)(=O)c1ccccc1	0	0	0	0	0	0
CC(=C/c1ccccc1)/C=N/Nc1nc(N2CCOCC2)nc(N2CCOCC2)n1	0	0	0	0	0	0
COc1ccc(-c2oc3ccc(-c4ccc(OC)nc4)cc3c2C#CC2(O)CCCCC2)cc1	0	0	0	31	0	0
COc1c(OC(C)=O)ccc(/C=C/c2ccc3ccccc3n2)c1[N+](=O)[O-]	0	0	-	43	0	0
N#Cc1c(N)n(-c2ccc(C(=O)O)cc2)c2nc3ccccc3nc12	0	0	0	0	0	+
COC(=O)CNC(=O)COC(=O)c1cc(F)c(F)cc1Cl	0	0	0	0	0	0
Cc1ccc2c(c1)c(C)cc[n+]2Cc1ccccc1	0	0	0	0	0	0
O=C1C(=O)N(CCO)C(c2ccc(Br)cc2)/C1=C(\O)c1ccccc1 (centres undefined)	0	0	0	33	0	0
SMILES	Mtb betalactam	Rv3671c inh	RecA splice inh	GDH-TPI counter	Mtb UGM inh	Mtb FBA inh
CC(=O)c1ccc(NC(=S)NNC(=O)c2ccncc2)cc1	0	0	0	31.6	0	0
CC(C)C(=O)Nc1nnn(C)n1	0	0	0	0	0	0
CCOC(=O)C1C(=O)C=C(c2ccc(NS(C)(=O)=O)cc2)CC1c1ccco1 (centres undefined)	0	0	0	33	0	0
COC(=O)c1cc2c(ccc3ccccc32)oc1=O	0	0	0	0	0	+
CN(CC(=O)Nc1ccc(F)c(F)c1F)C(=O)c1ccc2c(c1)OCCO2	0	0	0	0	0	0
O=C(NCc1ccco1)/C(=C\c1ccco1)NC(=O)c1ccco1	0	0	0	0	-	0
CNC(=O)/C(C#N)=C/c1c(N(Cc2ccccc2)Cc2ccccc2)nc2c(C)cccn2c1=O	0	0	31	0	0	0
C[C@H](CO)N1C[C@H](C)[C@H](CN(C)S(C)(=O)=O)Oc2c(cccc2N(C)C)C1=O	0	0	-	0	0	0
COc1ccc(C(C(=O)NC(C)(C)C)N(C(=O)CCC(=O)Nc2cc(C)on2)c2cccc(F)c2)cc1 (centres undefined)	0	0	0	0	0	0
O=C(CN1C(=O)S/C(=C\c2ccc(F)cc2)C1=O)NC1C=CS(=O)(=O)C1 (centres undefined)	0	0	0	33	0	0
O=C(NC(NNc1ccc([N+](=O)[O-])cc1)(C(F)(F)F)C(F)(F)F)c1ccc(Cl)cc1	0	0	0	0	0	0
Cc1cccc(CNC(=O)C2CCC(=O)N(C3CC3)C2)c1 (centres undefined)	0	0	0	0	0	0
COC(=O)c1ccc(C2NC(=S)N(c3ccccc3)C(C)=C2C(=O)Nc2ccccc2OC)cc1 (centres undefined)	0	0	0	0	0	+
CCc1cc(=O)oc2c3c(cc(OCC(=O)NCc4cccnc4)c12)OC(C)(C)CC3	0	0	0	0	0	+
Cc1nc(/C=[N+](\[O-])C(C)(C)/C=N/O)n(O)c1C	0	0	0	31	0	0
N#CC(C#N)=C1C=CC=CN1/C(=C\c1ccco1)C(=O)c1ccc(Cl)cc1	0	0	-	44.4	0	0
COc1cc(Br)c(C2C(C#N)=C(N)Oc3n[nH]c(-c4cccnc4)c32)cc1OC (centres undefined)	0	0	56.5	0	0	0
COc1ccccc1C(=O)N/N=C(\C)CC(=O)Nc1ccc(Nc2ccccc2)cc1	0	0	0	0	0	0
CCCNC(=O)CS(=O)Cc1nc(-c2ccc(OC)cc2)oc1C (centres undefined)	0	0	0	0	0	0
CCOc1ccc(-c2[nH]nc3c2C(c2ccc4c(c2)OCO4)C(C#N)=C(N)O3)cc1OC (centres undefined)	0	0	60	0	0	0
C=CCN(CC=C)S(=O)(=O)c1ccc(NC(=S)NC(=O)/C=C/c2ccccc2)cc1	0	0	0	31	0	0
CCOC(=O)c1cc(=O)n(Cc2ccccc2C)c2ccccc12	0	0	0	0	0	0
Cc1ccc(S(=O)(=O)N2C[C@H]3[C@H]4C(=O)N(C5CCCCC5)C(=O)[C@H]4CC(=O)[C@H]3[C@@H]2c2ccccc2F)cc1	-	-	-	-	-	0
O=C(CCc1ccc(O)c(O)c1)N/N=C/c1ccc2c(c1)OCO2	0	0	0	0	0	0
Cn1c(O)c(/C=N/N2CCOCC2)c(=O)n(-c2ccccc2)c1=S	0	0	0	35	0	0
CCOC(=O)c1cc2c(=O)n3ccccc3nc2n(Cc2ccco2)c1=NC(=O)c1ccccc1OC	0	0	0	0	0	+
